Assay outcomes deposited in PubChem BioAssay by National Center for Advancing Translational Sciences (NCATS).
HTT cytoprotect – qHTS Multiplex Assay to Identify Dual Action Probes in a Cell Model of Huntington: Cytoprotection (ATP); AID 1471, 2008; actives 0.14% (n = 230,000); PC12 HTT-Q103 induced, cytoprotection, ATP luminescence, 40 h; Potency, µM (top dose mostly 56.4 µM), inactives show cytoprotection (ATP increase), most hits filed as activators; also: % of control where 0% means no effect; nearly all actives have a fitted effect of over 45% in size
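Cells were plated at 1500 per well in phenol red-free DMEM with 5% equine and 5% calf serum. Tebufenozide (100 nM final) and compounds were added, then ATPlite reagent, and luminescence was read.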
HTT aggregate – qHTS Multiplex Assay to Identify Dual Action Probes in a Cell Model of Huntington: Aggregate Formation (GFP); Potency, µM (top dose mostly 46.1 µM), for inactives: at the top dose activity change, negative = inhibition, most hits filed as inhibitors; actives 1.1% (n = 220,000); PC12 HttQ103-GFP aggregates, Acumen cytometry, 40 h; also: % is scaled to controls: 0 for no effect and ±100 for the full control effect; nearly all actives have a fitted effect of over 60% in size
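Huntingtin Q103 exon 1–GFP aggregates in induced PC12 cells (100 nM tebufenozide) were quantified by cytometry from lysates, with compounds dosed in titration.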
LMNA splice mod – qHTS Assay for Modulators of Lamin A Splicing | Potency, µM (doses to about 46.1 µM), inactives show at the highest dose ratio change, negative = inhibition, most hits filed as inhibitors | actives 0.01% (n = 200,000) | HeLa LMNA splicing GFP/RFP minigene ratio, 48 h | AID 1487, 2009; active = well fitted inhibition curve with a large enough effect in the signal ratio, with a control signal flat, not every such curve was filed as active; inconclusive = small, poorly fitted or top-dose-only effect, or effect the other way, or a change in a side signal; the % refers to the signal ratio; also: % is scaled to controls: 0 for no effect and ±100 for the full control effect
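S3 HeLa cells stably expressing lamin A-EGFP splicing minigene plus DsRed2, 600 cells/well, 48 h compound exposure at 37C. Laser-scanning cytometry; analysed as GFP (500-530 nm)/RFP (575-640 nm) total intensity ratio; 0.5% DMSO vehicle.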
Epigenetic derep – Quantitative High-Throughput Screen for Regulators of Epigenetic Control | murine LDR cells, GFP reporter derepression, 30 h | Potency, µM (series often up to 53.9 µM), inactives show at the highest dose GFP activation, hits mostly activators | AID 1865, 2009 | actives 0.2% (n = 280,000); also: % of control where 0% means no effect; nearly all actives have a fitted effect of over 60% in size
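Murine LDR cells bearing a silenced CMV-driven GFP reporter were exposed to compound for 30 h at 37 C. After PBS washes, GFP-positive cells (20-120 um objects) counted by laser-scanning microplate cytometry.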
NPSR antagonist – qHTS Assay for Antagonists of the Neuropeptide S Receptor: cAMP Signal Transduction | Q6W5P4 | CHO-NPSR cells, cAMP TR-FRET, antagonist mode | Potency, µM (top dose mostly 38.3 µM), for inactives: top-dose activity change, negative = inhibition, actives largely listed as inhibitors | actives 1% (n = 220,000) | AID 1461, 2008; also: % is scaled to controls: 0 for no effect and ±100 for the full control effect; nearly all actives have a fitted effect of over 50% in size
Target sequence (Q6W5P4 whole entry, looked up): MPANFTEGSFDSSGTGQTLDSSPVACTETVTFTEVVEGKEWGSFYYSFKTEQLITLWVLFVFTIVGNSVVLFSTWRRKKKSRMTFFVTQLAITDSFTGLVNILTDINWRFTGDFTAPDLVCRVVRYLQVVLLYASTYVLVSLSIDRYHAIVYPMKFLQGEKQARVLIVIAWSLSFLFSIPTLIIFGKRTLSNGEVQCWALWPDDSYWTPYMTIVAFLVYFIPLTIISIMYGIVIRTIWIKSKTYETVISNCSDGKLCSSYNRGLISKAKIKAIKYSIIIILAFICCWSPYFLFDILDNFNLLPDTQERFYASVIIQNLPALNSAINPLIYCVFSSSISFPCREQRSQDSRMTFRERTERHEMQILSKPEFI
Starred values were filed as active, the others as inactive; ? = inconclusive; / = no result shown; [ ] = remark or other dose. Sampled rows, rich in hits. Any-hit rate of the full collection: about 1.5%. Unless noted, calls follow the shape of the dose curve; as a rule, active = well fitted curve in the direction sought with a large enough effect; inconclusive = small, poorly fitted or top-dose-only effect, or another doubt; inactive = no such curve, though single readings can be large; an effect the other way counts as inactive or inconclusive. Potency is read from the fitted curve at half-maximal effect.

SMILES	HTT cytoprotect	HTT aggregate	LMNA splice mod	Epigenetic derep	NPSR antagonist
CCN(CC)c1ccc(-c2nn3c(-c4n[nH]c5c4CCC5)nnc3s2)cc1	-94%	13µM*	?	5%	0%[46.1 µM]
Cc1ccccc1C(=O)Nc1cccc(C(=O)N/N=C/c2cc(Cl)cc([N+](=O)[O-])c2O)c1	-8%	2.8µM*	/	0%	-6%
CCOC(=O)c1ccc(NC(=O)C2=C(C)C(=O)OC23CCCCCC3)cc1	/	/	-5%[46 µM]	0%	/
N#Cc1c(-n2ncnc2-c2ccccc2C(F)(F)F)sc2c1CCCCC2	/	/	/	-2%	/
C=CCn1c(COc2ccccc2)nnc1SC(C)C(=O)N/N=C/c1cc(Cl)ccc1O (configuration not stated)	-41%	10µM*	?	0%	-10%[46.1 µM]
CCOC(=O)c1c(-c2cccc([N+](=O)[O-])c2)csc1NC(=O)C1CCCCC1	-14%[10 µM]	-29%	?	-1%	10µM*
O=C(Nc1cnn(C23CC4CC(CC(C4)C2)C3)c1)c1cnn2c(C(F)(F)F)cc(-c3ccco3)nc12	9%[0.074 µM]	-20%	1%	0%	7.9µM*
CCOc1ccccc1CNC(=O)c1cc2cc(S(=O)(=O)N3CCCCC3)ccc2n1C	/	/	?	0%	/
N#Cc1c(NC(=S)NC(=O)c2ccccc2)sc2c1CCN(CCc1ccccc1)C2	-14%[10 µM]	19%	5%	5.6µM*	-18%
O=C(C1CCC(CNS(=O)(=O)c2cccc3nsnc23)CC1)N1CC=C(c2ccccc2)CC1 (configuration not stated)	-36%	8.9µM*	3%	-2%	-29%[46.1 µM]
O=C(O)c1ccc(NS(=O)(=O)c2ccsc2C(=O)O)c(O)c1	-5%	/	/	1%	/
C[C@]12CC[C@@H]3c4ccc(O)cc4CC[C@H]3[C@@H]1CCC2OC(=O)CCC1CCCC1 (some centres not stated)	41%	-11%	?	/	/
COC(=O)/C=C/S(=O)(=O)c1ccc(NC(C)=O)cc1	-141%	10µM*	?	-2%	?
OC[C@H](CCc1c[nH]c2ccccc12)c1c[nH]c2ccccc12	13%[10 µM]	/	/	/	/
CCN(CC)CCCC(C)NC(=O)c1ccc(Cc2nc3ccccc3[nH]2)cc1 (configuration not stated)	/	/	/	1%	/
Cc1c(C(=O)Nc2ccc(Oc3ccccc3)cc2)sc2nc3n(c(=O)c12)CCC3	-44%	4.5µM*	?	-1%	-19%[46.1 µM]
Cc1cc(C)c(O)c(-c2cc(C(=O)Nc3ccc(S(=O)(=O)N4CCOCC4)cc3)[nH]n2)c1	-94%[0.074 µM]	20µM*	?	3%	13µM*
COc1ccc(-c2n[nH]c(C(F)(F)F)c2-c2cc3ccccc3o2)c(O)c1	12%[10 µM]	3.5µM*	?	0%	-4%[46.1 µM]
CCn1c(=O)n(-c2cccc(Cl)c2)c(=O)c2sc3ccccc3c21	/	/	/	0%	/
CC(C)CCn1cnc2c1c(=O)n(C)c(=O)n2C	-10%[0.074 µM]	-23%	-10%	-1%	-3%[46.1 µM]
O=C(OCc1cc(=O)n2nc(-c3cccs3)sc2n1)c1ccc(Cl)cc1	/	/	9%[46 µM]	1%	/
CSc1nnc(-c2cc3c(s2)-c2ccccc2CC3)o1	-11%[10 µM]	-1%	-5%	0%	-7%[46.1 µM]
O=C(Nc1ccc(Br)cc1Cl)NC1CC1	-19%	18µM*	/	0%	-26%
C[C@@H](C(=O)N[C@@H](CO)Cc1ccccc1)[C@H]1C[C@]1(C)[C@H](NC(=O)OCc1ccccc1)c1ccccc1	-8%	/	/	-1%	/
COc1ccc(C)cc1NC(=O)c1ccccc1NS(=O)(=O)c1ccc(Cl)s1	-71%	4.5µM*	-5%[46 µM]	1%	-8%
SMILES	HTT cytoprotect	HTT aggregate	LMNA splice mod	Epigenetic derep	NPSR antagonist
CSc1nc(N)nc(SCCS(=O)(=O)c2ccc(Cl)cc2)c1C#N	-13%[0.074 µM]	10µM*	?	0%	?
Cc1nn(-c2ccccc2)c(Cl)c1CN(C(=O)CCl)c1ccc(Cl)cc1	-3%[10 µM]	25µM*	?	-1%	?
O=C(O)/C=C\C(=O)Nc1ccccc1C#Cc1ccccc1	9%[10 µM]	19%	?	-1%	-2%[46.1 µM]
O=C1c2ccccc2C(=O)C12OC2c1ccc(Cl)cc1Cl (configuration not stated)	27%[10 µM]	25µM*	8%	0%	?
Cc1cc(Cn2cnc3c2C[C@@H](C(=O)O)N(C(=O)C(c2ccccc2)c2ccccc2)C3)ccc1N(C)C	1%	/	/	-3%	/
Cc1cc(C)c(S(=O)(=O)/N=C2/C=C(Sc3ncn[nH]3)C(=O)c3ccccc32)cc1C	-98%[10 µM]	3.5µM*	?	-2%	?
Cn1cnnc1Sc1nc([N+](=O)[O-])nn1C	-13%[10 µM]	-13%[9.22 µM]	-5%[46 µM]	2%	-23%
COc1cc(OC)c(-c2c3cc(O)c(=O)cc-3oc3cc(O)c(O)cc23)cc1OC	5%[10 µM]	4µM*	?	2%	-25%
C=CC[n+]1ccc(/C=C2\C=Cc3cc(C)ccc3N2CC)c2ccccc21	-189%	2.2µM*	/	-4%	?
NC(Cc1cccc(-c2ccccc2CP(=O)(O)O)c1)C(=O)O (configuration not stated)	/	/	?	1%	-7%[46.1 µM]
O=C1c2cccc3c(Nc4ccccc4Cl)c([N+](=O)[O-])cc(c23)C(=O)N1CCO	-74%	10µM*	?	-1%	-19%[46.1 µM]
COc1ccc(-c2nc(NC(=O)c3ccc(OCC(=O)N4CCOCC4)c(OC)c3)sc2C)cc1	-4%[10 µM]	-1%	?	-1%	-9%
Cc1ccc(-c2oc3ccccc3c(=O)c2O)cc1	-13%	11µM*	?	1%	3%[46.1 µM]
Cc1ccc(CN(C(=O)COc2ccc(Cl)c(C)c2)c2ccccn2)o1	/	/	-12%[46 µM]	-2%	/
c1ccc(CN2CCN(c3ncnc4c3[nH]c3ccccc34)CC2)cc1	-69%	?	-1%	0%	?
Cn1nc(C(F)(F)F)c(/C=N/OC(=O)c2ccccc2)c1Sc1ccc(Cl)cc1	-8%	14µM*	?	-1%	?
COc1ccc2c(c1)C(=O)[C@@H](OC(=O)NCc1ccco1)[C@H](c1ccc(OC)c(Br)c1)O2	-23%	/	/	1%	/
O=C(Nc1ccccc1F)C(=Cc1sc(N2CCOCC2)nc1-c1ccccc1)C(=O)Nc1ccccc1F	2%[10 µM]	22%	?	14µM*	-4%
Cn1c(=O)oc2cc(S(=O)(=O)N3CCCC(C(=O)N4CC=C(c5ccccc5)CC4)C3)ccc21 (configuration not stated)	-24%	11µM*	?	2%	-8%[46.1 µM]
C(=N\Nc1nc(Nc2ccccc2)nc(Nc2ccccc2)n1)/c1cccnc1	-9%[10 µM]	4.5µM*	/	?	?
Cc1ccccc1Cn1ccc(=NCc2ccccc2)cc1	/	18µM*	?	0%	6%
COc1ccc(S(=O)(=O)N2CCCC2)c(Cl)c1Cl	-31%	12%	?	4%	-6%
COc1cc(C2SC[C@H]3C(=O)N(c4ccccc4)C(=O)N23)cc(OC)c1OC (some centres not stated)	/	/	/	2%	/
Cn1cc(-c2cc3n(n2)CCC(=O)N3CCCC(=O)NCc2ccc(F)cc2)c2ccccc21	/	/	-2%[46 µM]	3%	/
OC[C@@H]1O[C@@H](O)[C@H](N=Cc2ccc3c(c2)OCO3)[C@@H](O)[C@@H]1O	-21%[10 µM]	/	/	/	/
